DRV1 agonist: GPR32 (DRV1) agonism, beta-arrestin recruitment; O75388; CHO-K1 GPR32 beta-arrestin PathHunter luminescence, 90 min; zero percent set by DMSO-only wells; activation, % at 76.9 µM; 48,000 compounds, 2.5% hits; AID 1346428;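 active = activation of at least 60% and not above a set upper limit, about 1 call in 100 departs from these limits; inconclusive = activation of 40% to 60%, or above that upper limit; inactive = activation under 40%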; also: 0% is about no effect
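Beta-arrestin recruitment read-out: luminescence from complemented beta-Gal in CHO-K1 GPR32 PathHunter cells, measured 1 h after detection reagent at ambient temperature following 90 min compound exposure at 37 °C; DMSO served as basal (EC0) control.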
FH mod: Identification of activators of human fumarate hydratase by quantitative high-throughput screening; Fumarate hydratase, mitochondrial (Homo sapiens), P07954; FH coupled MDH/diaphorase resazurin fluorescence, 15 min; Potency, µM (top dose mostly 79.9 µM), inactives show at the highest dose activity change, negative = inhibition, hits mostly inhibitors; 54,000 compounds, 0.22% hits; also: potency is read from the fitted curve at half-maximal effect; % is scaled to controls: 0 for no effect and ±100 for the full control effect; the screen sought activators but most active calls are inhibition curves; nearly all actives have a fitted effect of over 45% in size
Target sequence (P07954 whole entry, looked up): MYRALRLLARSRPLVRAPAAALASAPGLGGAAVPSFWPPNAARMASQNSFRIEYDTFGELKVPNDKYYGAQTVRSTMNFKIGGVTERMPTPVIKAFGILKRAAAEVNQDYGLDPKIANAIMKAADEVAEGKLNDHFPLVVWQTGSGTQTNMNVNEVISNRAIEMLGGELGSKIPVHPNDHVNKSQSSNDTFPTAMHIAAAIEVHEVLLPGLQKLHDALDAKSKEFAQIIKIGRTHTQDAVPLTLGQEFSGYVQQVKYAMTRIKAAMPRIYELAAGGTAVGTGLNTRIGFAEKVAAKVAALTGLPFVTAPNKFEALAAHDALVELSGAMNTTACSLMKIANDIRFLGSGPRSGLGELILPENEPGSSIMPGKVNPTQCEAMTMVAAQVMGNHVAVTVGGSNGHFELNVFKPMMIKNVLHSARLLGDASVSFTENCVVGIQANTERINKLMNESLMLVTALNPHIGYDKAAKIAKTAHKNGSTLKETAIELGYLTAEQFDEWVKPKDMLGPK
HTT-AS promoter: activators of huntingtin-antisense promoter activity; AID 1508624; Potency, µM (highest dose often 57.5 µM), for inactives: at the highest dose activity change, positive = activation, most hits filed as activators; HEK293 HTT-AS promoter firefly luciferase reporter, 24 h; response scale: percent change from vehicle, -100% = no light; 48,000 compounds, 0.24% hits; also: potency is read from the fitted curve at half-maximal effect; nearly all actives have a fitted effect of over 55% in size
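Firefly luciferase signal from promoter-reporter HEK293 cells was scaled between vehicle (0%) and zero RLU (-100%). Compounds were tested at final concentrations of up to 57.5 uM over 24 h at 37 degrees C. PTC124 at 50 uM final served as control inhibitor.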
NTMT1 inhibitor: blocks human N-terminal methyltransferase 1 activity | AID 1645870 | NTMT1 MTase-Glo SAH luminescence, purified enzyme | Q9BV86 | Potency, µM (highest dose often 114 µM), for the others: at the highest dose activity change, negative = inhibition, most hits filed as inhibitors | 59,000 compounds, 2.5% hits;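 also: potency is read from the fitted curve at half-maximal effect; plate controls were DMSO vehicle for no effect and no enzyme for full effect; nearly all actives have a fitted effect of over 65% in size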
GALC G270D act: galactocerebrosidase G270D activity enhancement, cell-based; Potency, µM (highest dose often 57.5 µM), hits mostly activators; P54803; 145M-Twi-hGALC-G270D cells (Twitcher mouse brain line with human GALC G270D), HMU-beta-Gal fluorescence, 48 h; 45,000 compounds, 0.1% hits; also: potency is read from the fitted curve at half-maximal effect; 0% is about no effect; nearly all actives have a fitted effect of over 65% in size
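Brain-derived Twitcher mouse 145M-Twi cells stably expressing human GALC-G270D or wild-type GALC, treated live, then residual GALC activity read by fluorescence of HMU-b-Gal substrate (0.1 mM final) in citrate-phosphate buffer pH 5.2 with sodium taurocholate. Signal increase indicates enhancement.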
HTT promoter inh: inhibitors of huntingtin promoter activity | HEK293 HTT promoter firefly luciferase reporter, 24 h | Potency, µM (top dose mostly 57.5 µM), for inactives: at the highest dose activity change, negative = inhibition, hits mostly inhibitors | 48,000 compounds, 0.93% hits | AID 1508623; also: potency is read from the fitted curve at half-maximal effect; nearly all actives have a fitted effect of over 50% in size
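Quantitative HTS used concentration series of up to 57.5 uM final on HEK293 luciferase reporter cells, 24 h at 37 degrees C. Readout was Dual-Glo firefly luminescence.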
Starred values were filed as active, the others as inactive; i = inactive; ? = inconclusive; / = no result shown; ! = a repeat was not active; [ ] = remark or other dose. An excerpt weighted towards active compounds, which were near 4.7% of everything screened. Unless noted, calls follow the shape of the dose curve; as a rule, active = well fitted curve in the direction sought with a large enough effect; inconclusive = small, poorly fitted or top-dose-only effect, or another doubt; inactive = no such curve, though single readings can be large; an effect the other way counts as inactive or inconclusive.

SMILES	DRV1 agonist	FH mod	HTT-AS promoter	NTMT1 inhibitor	GALC G270D act	HTT promoter inh
NCc1c[nH]c(=S)n1C1CCc2c(F)cc(F)cc2C1 (stereo not given)	/	7%	/	-6%[57.5 µM]	/	/
CCCn1ccc2c(OCC(=O)Nc3ccc(F)cc3F)cccc2c1=O	?	-12%	-21%	-2%	i	-25%
O=Nc1ccc2oc(=O)ccc2c1	-15	1µM*	/	/	/	/
COc1ccc(C(=O)Nc2ccc3nc(N4CCC(C)CC4)cc(C)c3c2)cc1	26	-27%	-13%	12%	i	12%
Cc1ccc(C(=O)Nc2ccc(Br)cc2)cc1S(=O)(=O)N1CCOCC1	?	-15%	-22%	4%	i	20µM*
COc1ccc(NC(=O)c2ccco2)cc1NC(=O)COc1ccccc1Cl	64*	8%	-23%	3%	i	?
Cc1ccc(Cl)cc1-n1ncc2c(Nc3ccc4c(c3)OCCO4)ncnc21	-6	?	-43%	?	i	?
Cc1ccc(NC(=O)C2CCC(CNS(=O)(=O)c3cccc4nsnc34)CC2)c(C)c1 (stereo not given)	-12	-4%	2%[11.5 µM]	-1%	i	-5%
Cc1ccc(C)n1-c1cccc(C(=O)O)c1	/	/	/	2.2µM*	/	/
O=C(Nc1c(Cl)cccc1Cl)c1cc(-c2cccc(O)c2)on1	105*	/	/	/	/	/
CCC(=O)N1CCc2cc(S(=O)(=O)CCC(=O)NCc3ccc(OC)cc3)ccc21	-3	1%	-11%	17%	i	-1%
Cc1ccc2nc3sc(C(=O)N4CCOCC4)cc3cc2c1	/	/	/	1%[57.5 µM]	/	/
CC(=O)N1c2ccc(S(=O)(=O)NCCC(=O)Nc3ccc(Br)c(C)c3)cc2CC1C (stereo not given)	69*	-15%	-67%	-1%	i	?
CC(C)(C)c1ccc(C(=O)Nc2ccc(-c3nc4ccccc4[nH]3)cc2)cc1	/	/	/	5%	/	/
Cc1cccc(N2CCN(C(=O)C3CCN(S(=O)(=O)c4c(C)noc4C)CC3)CC2C)c1 (stereo not given)	108*	-4%	-33%	11%	i	?
Cc1ccc2nc(NS(=O)(=O)c3ccc(Cl)cc3)c(Nc3ccc(C(=O)O)cc3)nc2c1	83*	?	0%	-2%	i	1%
Cc1cn([C@H]2C[C@H](N[S+](=O)([O-])Cc3ccc([N+](=O)[O-])cc3)[C@@H](CO)O2)c(=O)[nH]c1=O	/	/	/	7%	/	/
Fc1ccc(-n2ncc3c(NC4CCCCCC4)ncnc32)cc1	80*	-35%	34%	-14%	i	14%
COc1ccc(CCN2CCC(CNC(=O)c3cnn(-c4cccc(Cl)c4)c3C3CCN(C(=O)OC(C)(C)C)CC3)CC2)cc1	-21	-11%	-27%	79µM*	i	-16%
Cc1ccc(C(=O)Nc2ccc(S(=O)(=O)O)c3cc(S(=O)(=O)O)cc(S(=O)(=O)O)c23)cc1NC(=O)c1cccc(NC(=O)Nc2cccc(C(=O)Nc3cc(C(=O)Nc4ccc(S(=O)(=O)O)c5cc(S(=O)(=O)O)cc(S(=O)(=O)O)c45)ccc3C)c2)c1	-15	14µM*	1%	34%[57.5 µM]	i	-3%
Cc1ccc(N2C(=O)CSC23C(=O)N(Cc2ccccc2F)c2ccccc23)cc1F (stereo not given)	-23	-21%	-33%	-1%	i	25µM*
CCN(c1ccc(C)cc1)S(=O)(=O)c1nnc(NC(=O)c2cccs2)s1	85*	-5%	-34%	14%	i	?
CC(C)c1ccccc1NC(=O)CSc1nnc(COc2ccccc2)o1	12	-30%	17%[11.5 µM]	-7%	i	0%[11.5 µM]
CC(C)(O)C(=O)N1CCN(c2ccc(C(F)(F)F)c(C3=C(c4c[nH]c5ccccc45)C(=O)NC3=O)c2)CC1	/	-12%	/	11µM*	/	/
Cc1ccc(CNC(=O)c2c(C)oc3ncnc(N4CCOCC4)c23)cc1	-9	7%	-24%	-29%	i	-19%
SMILES	DRV1 agonist	FH mod	HTT-AS promoter	NTMT1 inhibitor	GALC G270D act	HTT promoter inh
O=C(Nc1cccc(F)c1)c1ccc(-c2ccccc2)s1	68*	8%	?	3%	i	28%
Cc1coc2cc3oc(=O)c(CCC(=O)N4CCCCC4)c(C)c3cc12	107*	/	/	/	/	/
O=C1CCCC2=C1C(c1ncccc1Br)N=C(Nc1nc3ccccc3o1)N2 (stereo not given)	/	1%	/	23%	/	/
CC(C)(C)OC(=O)N1CCC(c2c(C(=O)NCc3ccccn3)cnn2-c2ccccc2Cl)CC1	-11	-24%	-8%	11%	i	-5%
CN1CCN(c2cccc(Nc3nn4c(=O)c5ccc(F)cc5nc4s3)c2)CC1	/	/	/	-5%	/	/
CC(=O)c1c(C)oc2c1cc(NS(=O)(=O)c1ccc(Br)cc1)c1ccccc12	80*	-14%	-39%	5%	i	?
CCOC(=O)C1CCCN(C(=O)c2cc3c(=O)[nH]c4ccc(C)cc4c3s2)C1 (stereo not given)	29	?	-17%	4%	i	-30%
Cc1ccc(C2N=C(Nc3nc4ccccc4o3)NC3=C2C(=O)CCC3)s1 (stereo not given)	/	/	/	8%	/	/
C/C=C1\[C@H](O[C@@H]2O[C@H](CO)[C@@H](O)[C@H](O)[C@H]2O)OC=C(C(=O)OCCc2ccc(O)cc2)[C@H]1CC(=O)OCCc1ccc(O)cc1	/	-6%[20.6 µM]	/	9%[12.6 µM]	/	/
COC1CC(=O)C23C(=O)NC(CC(C)C)C2C(C)C(C)=CC3/C=C(\C)CCC(O)C1O (stereo not given)	/	-1%[53.3 µM]	/	9%[29.8 µM]	/	/
O=C(O)c1ccc(O)c2ncc(NC3CCNCC3)cc12	/	/	/	2%[57.5 µM]	/	/
Cc1cccc(NC(=O)c2sc3nc(-c4cc5ccc(O)cc5oc4=O)[nH]c(=O)c3c2C)c1	2	?	-21%	7.1µM*	i	-14%
CCOc1ccc(CN2CCc3nc(Nc4ccc5c(c4)OCCO5)ncc3C2)cc1	6	-18%	12%	0%	i	22%
CCOc1ccc(S(=O)(=O)Nc2cc(Cl)ccc2OC)c2cccnc12	4	-17%	-28%	-4%	i	-28%
O=C(NCCc1ccccc1)c1ccc(CSc2nc3cccnc3n2Cc2ccccc2F)cc1	-49	?	-6%	-18%	i	-23%
